SRC3 inh: SRC3 coactivator transcriptional activity inhibitors, primary screen, cell-based, luminescence. Nuclear receptor coactivator 3 (Homo sapiens), Q9Y6Q9. HEK293 GAL4-SRC3 luciferase reporter. inhibition, % at 3.6 µM. 360,000 tested, 0.17% active. AID 588352, 2011;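 active = inhibition above a per-campaign cutoff, the mean of all compounds plus 3 SD, cut at about 60% in these data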;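 note: 0% = DMSO-treated cells and 100% = gossypol-treated cells at 36 µM; higher means less SRC3-driven luciferase light from the GAL4 reporter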
Target sequence (Q9Y6Q9 whole entry, looked up, the tested form may be a part): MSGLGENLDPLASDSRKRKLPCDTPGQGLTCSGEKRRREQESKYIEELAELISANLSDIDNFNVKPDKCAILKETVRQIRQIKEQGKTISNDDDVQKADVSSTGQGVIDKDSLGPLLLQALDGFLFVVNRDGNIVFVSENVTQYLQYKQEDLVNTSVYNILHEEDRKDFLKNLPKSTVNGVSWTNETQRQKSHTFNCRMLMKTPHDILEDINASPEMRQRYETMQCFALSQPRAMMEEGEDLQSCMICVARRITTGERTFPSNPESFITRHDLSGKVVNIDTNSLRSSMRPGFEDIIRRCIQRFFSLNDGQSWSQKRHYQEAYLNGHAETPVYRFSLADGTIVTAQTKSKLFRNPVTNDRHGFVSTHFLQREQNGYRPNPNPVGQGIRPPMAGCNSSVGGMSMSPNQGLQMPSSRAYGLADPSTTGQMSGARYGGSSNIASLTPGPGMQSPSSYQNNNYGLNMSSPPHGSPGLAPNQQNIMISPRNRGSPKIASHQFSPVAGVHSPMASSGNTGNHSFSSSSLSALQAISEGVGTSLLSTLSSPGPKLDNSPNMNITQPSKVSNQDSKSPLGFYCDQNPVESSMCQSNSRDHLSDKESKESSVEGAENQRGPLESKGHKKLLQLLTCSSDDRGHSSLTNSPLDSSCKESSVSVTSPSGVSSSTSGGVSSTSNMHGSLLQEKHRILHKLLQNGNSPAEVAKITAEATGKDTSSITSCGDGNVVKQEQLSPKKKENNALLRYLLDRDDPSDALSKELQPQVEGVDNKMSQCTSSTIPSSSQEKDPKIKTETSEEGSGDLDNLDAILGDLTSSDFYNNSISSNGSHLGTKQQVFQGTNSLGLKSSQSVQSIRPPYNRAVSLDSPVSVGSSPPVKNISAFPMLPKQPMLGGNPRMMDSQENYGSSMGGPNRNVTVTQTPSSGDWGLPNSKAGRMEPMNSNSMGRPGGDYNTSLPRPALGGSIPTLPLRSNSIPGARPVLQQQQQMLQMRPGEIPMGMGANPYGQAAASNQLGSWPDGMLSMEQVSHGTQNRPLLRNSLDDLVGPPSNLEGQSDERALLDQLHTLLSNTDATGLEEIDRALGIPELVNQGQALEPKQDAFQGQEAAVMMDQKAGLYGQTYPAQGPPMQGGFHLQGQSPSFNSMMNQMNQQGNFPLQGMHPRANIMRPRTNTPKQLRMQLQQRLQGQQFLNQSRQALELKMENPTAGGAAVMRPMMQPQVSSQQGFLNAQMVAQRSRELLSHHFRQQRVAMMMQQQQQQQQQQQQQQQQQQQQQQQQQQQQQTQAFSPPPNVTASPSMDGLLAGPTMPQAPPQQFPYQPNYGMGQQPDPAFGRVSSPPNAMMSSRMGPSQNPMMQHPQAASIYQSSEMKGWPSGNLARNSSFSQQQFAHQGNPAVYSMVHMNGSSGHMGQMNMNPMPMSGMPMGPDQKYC
NCOA1 inh: SRC1 coactivator transcriptional activity inhibitors, primary screen, cell-based, luminescence; HEK293 GAL4-SRC1 luciferase reporter; AID 588354, 2011; Nuclear receptor coactivator 1 (Homo sapiens), Q15788; inhibition, % at 3.6 µM; 360,000 tested, 0.12% active;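 active = inhibition above the campaign mean plus 3 SD, with each screening campaign given its own cutoff, cut at about 60% in these data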;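 note: 0% = DMSO treated cells and 100% = gossypol at 36 µM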
Gli-Sufu antag: Gli-Sufu pathway antagonists, primary screen, luciferase luminescence, Sufu-KO-LIGHT cells, uHTS | Sufu-KO-LIGHT fibroblasts, Gli luciferase reporter luminescence | 340,000 tested, 0.74% active | inhibition, % at 5 µM;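 active = inhibition above about 55%, limit read from the data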;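 note: 0% = DMSO-treated cells and 100% = wells with medium but no cells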
LRH-1 inv ag: LRH-1 (NR5A2) inverse agonists, primary screen, cell-based, luminescence, HEK293T, StAR-luciferase reporter. LRH-1 transfected, 24 h. inhibition, % at 3.6 µM. 360,000 tested, 0.13% active;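 active = inhibition above the mean inhibition of all tested compounds plus 3 SD, cut at about 73% in these data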;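 note: 0% = DMSO wells and 100% = reporter-only cells lacking LRH-1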
SRC2 inh: inhibition of GAL4-SRC2 driven luciferase reporter, primary screen, SRC2 inhibitor project, cell-based, luminescence; inhibition, % at 9 µM; 370,000 tested, 0.17% active; Nuclear receptor coactivator 2 (Homo sapiens), Q15596; AID 651957, 2012; HEK293 GAL4-SRC2 luciferase reporter;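 active = inhibition above the mean inhibition of all tested compounds plus 3 SD, set per campaign, cut at about 52% in these data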;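 note: 0% = DMSO treated cells and 100% = cells given Gossypol at 36 µM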
NR2F2 inh: NR2F2 transcriptional activity inhibitors, primary screen, cell-based, luciferase reporter, HEK293T, luminescence; inhibition, % at 8.6 µM; HEK293T NGFI-A luciferase reporter; COUP transcription factor 2 (Homo sapiens), P24468; 370,000 tested, 0.7% active; AID 686940, 2013;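 active = inhibition above a per-plate cutoff, mean inhibition of test wells between control levels plus 3 SD, cut at about 38% in these data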;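 note: cells cotransfected with COUP-TFII expression vector driving the NGFI-A reporter; 0% = median of COUP-TF2 test wells and 100% = reporter-only cells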
Gli-Sufu confirm: Gli-SUFU pathway antagonists, confirmation, single concentration, luciferase luminescence, Sufu-KO-LIGHT cells; shares compounds with Gli-Sufu antag; Gli luciferase reporter; inhibition, % at 5 µM; 2,500 tested, 40% active; AID 602428, 2012;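 active = mean inhibition at 5 µM reaching about 45%, limit read from the data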;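 note: plate controls were DMSO-treated cells for no effect and wells lacking cells for full effect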
SufuKO cytotox: cytotoxicity in Sufu-KO-LIGHT cells, confirmation, cytotoxicity control for Gli-SUFU antagonist project, cell-based, ATP luminescence, single concentration. 2,500 tested, 32% active. shares compounds with Gli-Sufu antag. cytotoxicity, % at 5 µM. AID 651994, 2013;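 active = mean cytotoxicity at 5 µM above about 25%, limit read from the data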;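 note: cells exposed to compound overnight for roughly 16 to 18 hours; plate controls were DMSO wells with cells for no effect and medium without cells for full effect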
Wnt3a cs: Wnt3a reporter signal inhibition, confirmation, counter-screen for Gli-SUFU antagonist project, Wnt-LIGHT cells, luminescence, single concentration; shares compounds with Gli-Sufu antag; Wnt3a-driven luciferase reporter; inhibition, % at 6.25 µM; 2,500 tested, 20% active; AID 651995, 2013;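 active = mean inhibition above about 25%, limit read from the data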
Gal4-VP16 ctr: Gal4-VP16 luciferase reporter inhibitors, counter-screen for COUP-TFII antagonist project, cell-based, luminescence, HEK293; 2,500 tested, 25% active; shares compounds with NR2F2 inh; inhibition, % at 8.5 µM; in the data active = inhibition above about 13%
COUP-TFII conf: NR2F2 transcriptional activity inhibitors, confirmation, cell-based, luciferase reporter, HEK293, triplicate | shares compounds with NR2F2 inh | HEK293 NGFI-A luciferase reporter, luminescence | inhibition, % at 8.5 µM | 2,500 tested, 45% active;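 active = mean inhibition over three repeats above a set limit taken from the earlier primary screen, cut at about 38% in these data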;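 note: 100% = cells given the luciferase reporter alone without the COUP-TF2 vector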
* marks the source's active call; other numbers are inactive results; / = no result given. Sampled rows, rich in hits. Any-hit rate of the full collection: about 1.2%.

SMILES | SRC3 inh | NCOA1 inh | Gli-Sufu antag | LRH-1 inv ag | SRC2 inh | NR2F2 inh | Gli-Sufu confirm | SufuKO cytotox | Wnt3a cs | Gal4-VP16 ctr | COUP-TFII conf
CCOc1cc(S(=O)(=O)NCc2ccncc2)ccc1Cl | 19 | 18 | 78* | 44 | 1 | 74* | 79* | 42* | 2 | 10 | 63*
Cc1sc2ncnc(NCC(C)(C)N3CCOCC3)c2c1C | 10 | 3 | 64* | 29 | 18 | 43* | 58* | 27* | 21 | 4 | 44*
COc1cc(C)c(C)cc1S(=O)(=O)N1CCN(Cc2ccccc2)CC1 | 0 | 1 | 50 | 5 | 4 | 16 | 18 | -4 | 14 | / | /
CCOc1ccc(N=C(NN)c2ccc3ccccc3n2)cc1 | 44 | 43 | 64* | 16 | 38 | 40* | 73* | 14 | 81* | -41 | -14
CCN(CC)c1nc(-c2ccccn2)nc(-c2ccccc2)c1C#N | 32 | 13 | 63* | 45 | 24 | 41* | 25 | 12 | 10 | 1 | 11
Cc1ccc(OCC(=O)Nc2cccc(S(=O)(=O)N3CCCC3)c2)cc1C | -6 | -3 | / | -5 | -46 | -11 | / | / | / | / | /
COc1ccccc1CCNC(=O)CSc1nc2c([nH]1)c(=O)n(C)c(=O)n2C | / | / | / | / | -10 | 0 | / | / | / | / | /
Cc1cccc2cc(-c3ccccc3)c(-c3ccccc3)c[n+]12 | 41 | 42 | 62* | 53 | 20 | 64* | 52* | 29* | -34 | 2 | 44*
CCc1ccc(OC)c(S(=O)(=O)Nc2ccc(Cc3ccncc3)cc2)c1 | 25 | 22 | 57* | 23 | 23 | 64* | 58* | 44* | 29* | 4 | 36
Cc1ccc(C(=O)N/N=C\C=C\c2ccc(Br)cc2)cn1 | 14 | -2 | 51 | 22 | -19 | -15 | 27 | 5 | -4 | / | /
CCOC(=O)c1[nH]c2ccccc2c1NC(=O)CC(C)C | -27 | 4 | 54 | 13 | -31 | -17 | 23 | 9 | -19 | / | /
CC(=O)Nc1sc2c(c1-c1cc3ccccc3o1)CCNC2 | / | / | / | / | / | -12 | / | / | / | / | /
O=C(NCCCN1CCOCC1)c1cc(-c2ccc(Cl)c(Cl)c2)on1 | 3 | -10 | -5 | -11 | -7 | 2 | / | / | / | / | /
COc1ccc(CCNC(=O)CCC(=O)Nc2ccc3nc(N4CCN(C)CC4)cc(C)c3c2)cc1OC | 12 | -24 | 51 | 9 | 2 | 20 | 26 | 20 | -10 | / | /
CC(C)(C)C(=O)Nc1cc2nn(-c3ccccc3)nc2cc1Cl | 81* | 82* | 81* | 83* | 73* | 87* | 87* | 83* | 104* | 72* | 101*
Cn1c(CCN2CCN(c3ccccn3)CC2)nc2cc(NC(=O)COc3ccc(Cl)cc3)ccc21 | 48 | 23 | 61* | 46 | 14 | 61* | 31 | -10 | 29* | -3 | 59*
O=C(Cn1ccc(C(F)(F)F)n1)N/N=C/c1ccc2c(c1)OCO2 | -15 | -15 | 58* | -3 | -24 | 6 | 9 | 21 | -68 | / | /
COc1ccc(CCNC(=S)NC(=O)c2cc(OC)c(OC)c(OC)c2)cc1OC | 4 | -19 | 50 | 3 | 14 | 4 | 18 | 9 | 2 | / | /
O=C(NCc1cccnc1)/C(=C\c1ccc(-c2ccc(Br)cc2)o1)S(=O)(=O)c1ccccc1 | 84* | 49 | 4 | 61 | 52 | 56* | / | / | / | 44* | 48*
CCCCCCCn1ccc(=N)cc1 | 24 | 23 | 84* | 79* | 3 | 80* | 88* | 35* | 43* | 24* | 77*
CC(=O)N1c2ccc(S(=O)(=O)N3CCC(C(=O)N4CCN(c5ccc(Cl)cc5)CC4)CC3)cc2CC1C (stereo not drawn) | 9 | -5 | 76* | 3 | 30 | 44* | 74* | 35* | -7 | -1 | 18
COC(=O)[C@]12C[C@H](CC(=O)NCc3ccc(OC)c(OC)c3)C(=O)N(CCC3=CCCCC3)C1=C[C@H](C(C)(C)C)O[C@@H]2C | / | / | / | / | 20 | 2 | / | / | / | / | /
COc1ccc(CCNc2c(C)c(C)nc3ncnn23)cc1 | 27 | 31 | 72* | 44 | 16 | 66* | 70* | 45* | 28* | -2 | 52*
COc1cnn(-c2cccc(C)c2)c(=O)c1Cl | -7 | -14 | 51 | -24 | -32 | 11 | 23 | 3 | -32 | / | /
COc1ccc(NS(=O)(=O)c2ccc3c(c2)OCCO3)cc1OC | 26 | 17 | 66* | 66 | 39 | 57* | 60* | 29* | 30* | 3 | 40*
Cc1cc(S(=O)(=O)NCc2ccncc2)c(C)cc1Br | 26 | 11 | 66* | 42 | 20 | 61* | 62* | 19 | 38* | 7 | 56*
O=C(OCc1cn(Cc2ccc(C(F)(F)F)cc2)nn1)N1CCOCC1 | / | / | / | / | 7 | -8 | / | / | / | / | /
CCOC(=O)[C@@]12CCC3=C1N(CCC3)C(=O)[C@H](CC(=O)NCCCCc1ccccc1)C2 | / | / | / | / | 14 | 14 | / | / | / | / | /
NS(=O)(=O)c1ccc(CCNc2ncnc3sccc23)cc1 | 15 | 20 | 60* | 33 | 28 | 53* | 55* | 31* | 28* | -8 | 37
